# Reference: PubChem BioAssay AID463195 (Sanford-Burnham Center for Chemical Genomics, 2010)
# Out of some 330,000 compounds screened, about 4,600 (1.4%) were called active. The sample as a whole holds a higher share of actives than the screen did. Values without a mark were called inactive.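 Rule for the calls: active = inhibition of 40% or more at the single tested concentration; inactive = the rest.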
# Assay: growth inhibitors of isogenic TIM10 control yeast, primary screen, counter-screen for tim10-1 yeast inhibitor project, luminescence, uHTS (AID 463195);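 note: wild-type TIM10 isogenic control strain grown at permissive 25 °C; 0% = DMSO yeast wells and 100% = minimal medium wells without yeast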
# Details: S. cerevisiae TIM10 strain growth, BacTiter-Glo luminescence, 24 h; at 10 µM; stronger effect = higher value
row,Structure (SMILES),inhibition
1,O=c1nc2s/c(=C\c3ccco3)c(=O)n2nc1Cc1ccccc1,63.3% (active)
2,Cc1[nH]c2ccccc2c1/C=C(/C#N)C(=O)NC(C)C,17.7%
3,Oc1ccccc1-c1cc(-c2ccc(Cl)cc2)n[nH]1,53.8% (active)
4,Cc1ccc(C(=O)N2CC(=O)Nc3ccc(F)cc3C2c2ccc(F)cc2)cc1 (stereo unspecified),20.6%
5,Cc1nn(Cc2ccc(Cl)c(Cl)c2)c(C)c1NC(=O)c1cc(C2CC2)on1,43% (active)
6,O=C(Nc1ccc(F)cc1)c1cc2c(s1)CCCC2,14%
7,O=C(/C=C/c1cccs1)c1cc(Cl)ccc1OC(=O)N1CCOCC1,52.9% (active)
8,O=C1Nc2c(Br)cc(Br)cc2C1(O)N1CCOCC1 (stereo unspecified),12.1%
9,O=C(Nc1ccccc1F)c1ccc(S(=O)(=O)N2CCCCCC2)cc1,12.4%
10,O=C1N[C@H](Cc2c[nH]c3ccccc23)COC(=O)[C@H](Cc2ccc(F)cc2)C/C=C\C[C@H]1CC(=O)N(CCO)Cc1ccccc1,-8.49%
11,COCCCNC(=O)C1CC(=O)N(CCc2ccc(F)cc2)C1 (stereo unspecified),-8.81%
12,CCC1CCc2c(sc(NC(C)=O)c2C#N)C1 (stereo unspecified),7.23%
13,O=c1[nH]cnc2c1c(-c1ccccc1)cn2-c1ccc(F)cc1,42.6% (active)
14,Clc1ccc(C2=CSC3=Nc4cccc5cccc(c45)N23)cc1,21.2%
15,CCCN1CCn2c3c(c4cc(Br)ccc42)CCCC31 (stereo unspecified),6.43%
16,Cc1cc(C)c(CN2CCN(C(=O)Cn3ccc(NC(=O)OCc4ccccc4)nc3=O)CC2)c(C)c1,14.5%
17,CCSC1=C(C#N)C(=O)n2c1cc1c2CCCC1,63% (active)
18,O=C(Nc1cccc(F)c1)[C@@H]1CCCN1,-11.2%
19,Cn1c(=O)cc(OCCCC(=O)N2CCN(c3ccccn3)CC2)c2ccccc21,13.5%
20,CNC(=O)NC(=O)C(OC(=O)c1cccc(S(=O)(=O)N2CCCCC2)c1)c1ccccc1 (stereo unspecified),15.5%
21,COc1cc(/C=C/CO)cc(OC)c1O[C@@H]1O[C@H](CO)[C@@H](O)[C@H](O)[C@H]1O,-4.81%

row,Structure (SMILES),inhibition
1,Cc1cc(OCCCC(=O)NCCN2C(=O)S/C(=C\c3cccnc3)C2=O)ccc1Cl,38.4%
2,COc1cc(/C=N/NC(=O)c2cccnc2)ccc1OC(=O)c1cccc(Br)c1,14.7%
3,C=CCN(C(=O)Cn1ncc2c1-c1cc(C)ccc1OC2)c1ccccc1,16.6%
4,CCCCN(CC)CCCNC(=O)c1ccc(CSc2nc3ccncc3[nH]2)cc1,-7.87%
5,O=[N+]([O-])c1ccccc1/C=C/CN1CCC(O)CC1,-13.6%
6,CC(=O)Cc1nsc(NC(=O)c2ccc(Cl)cc2Cl)n1,45.2% (active)
7,O=C(c1ccc2nc(N3CCOCC3)sc2c1)N1CCN(c2ccc(Cl)cc2)CC1,39.5%
8,Oc1ccc(-c2cccc(-c3ccc(O)cc3)c2)cc1,-32.3%
9,N#Cc1cccc(Nc2c3c(nc4ccccc24)CCCC3)c1,22.5%
10,CCOC(=O)c1sc2nc(C)nc(Nc3ccc(OC)c(OC)c3)c2c1C,-3.77%
11,Cc1csc(CN(C)C(=O)CC2C(=O)NCCN2CC(C)(C)C)n1 (stereo unspecified),-12.9%
12,O=[N+]([O-])c1cc(C(F)(F)F)ccc1NCCc1ccncc1,6.18%
13,CCOC(=O)[C@@H]1[C@H]2COc3ccc(Br)cc3[C@H]2N2C(=O)N(c3ccc(C)cc3)C(=O)[C@@]12C,13.9%
14,O=C1c2ccccc2C(=O)c2c1cccc2N1CCN(CCO)CC1,12.2%
15,COc1cc(C(=O)NCC(=O)N2CC=C(c3ccccc3)CC2)cc(OC)c1OC,20.4%
16,CCCc1nc2c(c(=O)c3ccccc3n2C)c(=O)n1C1CCCCCC1,49.4% (active)
17,CCc1ccccc1NC(=O)CSc1nnc([C@@H](NC(=O)OC(C)(C)C)C(C)C)o1,12.6%
18,COCCCNC(=O)/C(C#N)=C/c1c(N2CCCCCC2)nc2ccccn2c1=O,-2.43%
19,Cn1c2ccccc2c2c(C(=O)N3CCN(c4ccc(F)cc4)CC3)cn(C3CCCC3)c(=O)c21,37.3%
20,Cc1cc(C)c([N+](=O)[O-])cc1-c1ccc(/C=N/NC(=O)c2nonc2N)o1,-9.15%
21,COc1cc(NC(=O)c2cccs2)ccc1NC(=O)c1ccccc1Cl,40.9% (active)

row,Structure (SMILES),inhibition
1,O=C(Nc1ccc(-c2csc(Nc3cccc(C(F)(F)F)c3)n2)cc1)c1cccc(C(F)(F)F)c1,14.2%
2,CC1(C)CCSC(/C=C/c2ccccc2)=N1,59.5% (active)
3,CC(C)c1ccc2c(c1)c(SC(C)(C)C)c(CC(C)(C)C(=O)O)n2Cc1ccc(Cl)cc1,3.33%
4,O=C(Nc1nnc(CCOCCOCCc2nnc(NC(=O)c3ccco3)s2)s1)c1ccco1,-7.13%
5,O=C(Nc1cccc(-n2cnnn2)c1)c1cccnc1,5.34%
6,CN(CC(=O)Nc1ccc(OC(F)F)cc1)S(=O)(=O)/C=C/c1ccccc1,15.2%
7,CC(=O)Nc1ccc(Nc2c([N+](=O)[O-])cc(S(C)(=O)=O)cc2[N+](=O)[O-])cc1,-6.6%
8,CCCCC1(C(=O)OCC)NC(c2ccc(O)cc2)C2C(=O)N(c3ccccc3)C(=O)C21 (stereo unspecified),58.8% (active)
9,COCC1CCCN(Cc2cn[nH]c2-c2cc3ccccc3o2)C1 (stereo unspecified),-1.56%
10,O=C1NC(Nc2nc3ccccc3s2)(C(F)(F)F)C(=O)N1C1CCCCC1 (stereo unspecified),52.6% (active)
11,Cc1cccc(-n2c(SCC(N)=O)nc3c(c2=O)C2(CCCCC2)Cc2ccccc2-3)c1,12.4%
12,COc1ccc(Nc2nc(N)nc(CSC(=S)N3CCC(C)CC3)n2)cc1,44.5% (active)
13,COc1ccc(C(=O)N2CCCC(C(=O)c3ccccc3OC)C2)cc1OC (stereo unspecified),1.3%
14,COc1ccc(CNC(=O)C2CCN(C(=O)c3ccco3)CC2)cc1,6.55%
15,O=C(Nc1ccccc1F)c1ccccc1-c1ccc(C(F)(F)F)cc1,9.5%
16,CSc1nc2nc(-c3cccc(C(F)(F)F)c3)ccn2n1,-28%
17,N#Cc1ccc(C(=O)Nc2nc(-c3cccs3)c(C(=O)C(F)(F)F)s2)cc1,9.92%
18,NS(=O)(=O)c1ccc(CCNC(=O)CCCn2c(SCC(=O)N3CCCC3)nc3ccsc3c2=O)cc1,-3.82%
19,Cc1cc(C)cc(OCC(=O)O/N=C(\N)Cc2ccc([N+](=O)[O-])cc2)c1,18.5%
